Among all 2,000 compounds or so, about 260 (13%) were called active. Cut-off read from the data, not from the text of the source: active = inhibition mostly above about 42% (no sharp cut-off); inactive = mostly below about 42%. Only a sample is shown.

This experiment deals with Nicotinate mononucleotide adenylyltransferase NadD (Staphylococcus aureus N315). The experiment in a line: inhibitors of S. aureus NadD, confirmation, biochemical, colorimetric, single concentration (AID 624309). As to conditions: purified S. aureus NadD, colorimetric enzyme assay; at 20 µM; hits give high values.
On to `CCOC(=O)c1ccccc1N1C(=O)C2Sc3[nH]c(=O)sc3C(/C=C/c3ccccc3)C2C1=O` (configuration not stated), for which the inhibition is 57.6% (active). On to `CCCCCCc1cc2cc(-c3nnc(-c4ccccc4)o3)c(=O)oc2cc1O`, for which the inhibition is -1.61% (inactive). As to `O=C(N/N=C/c1ccc(Cl)cc1)c1nc2ccc([N+](=O)[O-])cc2c(=O)[nH]1`, the inhibition is 9.54% (inactive). Take `COc1cc(C2CC(=O)N3CN(Cc4ccccc4)CSC3=C2C#N)ccc1OCc1ccccc1` (configuration not stated): the inhibition was 4.07% (inactive). With `O=C(O)c1ccc(COCC(F)(F)F)cc1`, the inhibition is 10.3% (inactive). Regarding `COc1cccc(-c2nn(-c3ccccc3)cc2/C=C(\C#N)C(=O)NCCCn2ccnc2)c1`, the inhibition was 2.7% (inactive). In the case of `COc1ccc(C(=O)Nc2cccc(/C=C(/CCC(=O)O)c3nc4ccccc4s3)c2)cc1`, the inhibition was 35.7% (inactive).

`Cc1ccc(Cn2c(C)nc3c(c2=O)c2nc4ccccc4nc2n3Cc2ccco2)cc1`: the inhibition was 11.8% (inactive).

For the molecule `O=C(NC(Cc1c[nH]c2ccccc12)C(=O)N/N=C/c1ccc(Br)cc1)c1cccs1` (configuration not stated), the inhibition was 25.7% (inactive). As for `COc1ccc(NS(=O)(=O)c2cc(NC(=O)CC(=O)c3ccc([N+](=O)[O-])cc3)ccc2C)cc1`, the inhibition was 28.1% (inactive).

For `Cc1ccc(NS(=O)(=O)c2ccc(N/N=C/c3ccccc3OCC(=O)O)c([N+](=O)[O-])c2)c(C)c1`, the inhibition was 64.9% (active). The result for `Cc1ccc(/C=C/C(=O)Nc2ccc([N+](=O)[O-])c(NC(=O)/C=C/c3ccc(C)o3)c2)o1` reads 60.6% (active); that for `CCn1cc(C(=O)NCCCN2CCCCCC2)c(=O)c2cc(S(=O)(=O)N3CCc4ccccc4C3)ccc21`, -16.2% (inactive).

For the molecule `Cc1cc(C)c2nc(-c3cccnc3)cc(C(=O)Nc3ccc(S(=O)(=O)Nc4onc(C)c4C)cc3)c2c1`, the inhibition was 64% (active). For the molecule `Cc1nn(-c2ccccc2)c(C)c1/C=N/NC(=O)CSc1nc2ccccc2c(=O)n1-c1ccccc1`, the inhibition is 8.17% (inactive). In the case of `Cc1ccc(N2C(=O)C3N=NN(CC(=O)N4N=C(c5cccc6ccccc56)CC4c4ccccc4)C3C2=O)cc1` (configuration not stated), the inhibition is 33.1% (inactive). For `O=C(Cc1csc(Nc2nc(=S)[nH]c3ccccc23)n1)NCCCN1CCN(c2cccc(Cl)c2)CC1`, the inhibition was 33.7% (inactive). Consider `Cc1ccc(Cn2c(=N)c(S(=O)(=O)c3ccc(C)cc3)cc3c(=O)n4ccccc4nc32)cc1`, for which the inhibition is 20.4% (inactive). On to `COc1ccc(C(=O)/C=C/c2ccc(-c3ccccc3)cc2)cc1CSCC(=O)O`, for which the inhibition was 46.5% (inactive). As for `CC(=O)Nc1ccc(C(=O)Nc2nc(-c3cc(C)n(Cc4ccccc4)c3C)cs2)cc1`, the inhibition was 14.3% (inactive). For the molecule `O=C(Nc1cccc(-c2nc3ccccc3[nH]2)c1)c1ccc(C(=O)Nc2cccc(-c3nc4ccccc4[nH]3)c2)cc1`, the inhibition is 34.9% (inactive). On to `O=C(Nc1ccc(S(=O)(=O)Nc2nccs2)cc1)c1cc(-c2ccncc2)nc2ccccc12`, for which the inhibition is 44.5% (active). `O=C1NC[C@H](Cc2ccc(O)cc2)N(C[C@@H]2CCCN2C[C@H](Cc2ccccc2)N2C[C@H](Cc3ccccc3)N(CC3CCCCC3)C(=O)C2=O)C1=O`: the inhibition is 38.1% (inactive). The result for `C/C(=N\NC(=O)CNc1cccc2ccccc12)c1ccc(Br)s1` reads 8.07% (inactive); that for `Cc1oc2c(C)c3oc(=O)c(CC(=O)N[C@@H](CC(C)C)C(=O)N[C@@H](Cc4ccccc4)C(=O)O)c(C)c3cc2c1C`, 43.8% (inactive); that for `COc1cccc(OCc2cc(/C=N/NC(=O)c3nc(Cl)c(Cl)c(N)c3Cl)ccc2OC)c1`, 25.3% (inactive). For `Cc1ccc(Cn2nnc3c(=O)[nH]c(C4CCN(S(=O)(=O)/C=C/c5ccccc5)CC4)nc32)cc1`, the inhibition is 37% (inactive). `CC(=O)Nc1ccc(Nc2cc(C)nc(Nc3ccc(NC(C)=O)cc3)n2)cc1`: the inhibition was 9.22% (inactive). Regarding `Cc1noc(/C=C/c2ccco2)c1S(=O)(=O)N1CCC(C(=O)N2CCc3ccccc32)CC1`, the inhibition is 4.7% (inactive). With `Cc1ccc(C(=O)COC(=O)c2cccc(N3C(=O)c4c(C)nc5ccccc5c4C3=O)c2)cc1C`, the inhibition was 0.6% (inactive). As to `CCCn1c(C)cc(-c2csc(NC(=O)CCc3nc4ccccc4c(=O)[nH]3)n2)c1C`, the inhibition is 25.1% (inactive). `N#CCC(=O)Nc1ccc(C(=O)OCC(=O)Nc2sc3c(c2C#N)CCCC3)cc1`: the inhibition was 24.8% (inactive).

`COc1ccccc1/C=C/C=N/n1c(-c2ccc(Cl)cc2Cl)n[nH]c1=S`: the inhibition was 17.4% (inactive). The result for `CCC(c1nnnn1Cc1ccco1)N(Cc1cc2cc(OC)ccc2[nH]c1=O)C1CCCCC1` (configuration not stated) reads 14.9% (inactive). For `COc1ccc(-c2nn(-c3ccccc3)cc2/C=N/Nc2ccccn2)cc1OC`, the inhibition is 5.86% (inactive). Then `O=C(CSc1nnc(-c2cccnc2)n1Cc1ccco1)c1ccc(Cl)c(Cl)c1`, with 32.6% (inactive); and `COc1ccc(C2=NN(C(=O)CSc3nc(=O)n4ccc(C)cc4n3)C(c3ccc(C)cc3)C2)cc1` (configuration not stated), with 18.2% (inactive).

With `CS(=O)(=O)c1sc2nc(-c3ccccc3)cc(-c3ccccc3)c2c1N`, the inhibition was 1.76% (inactive). In the case of `NC(c1csc(NC(=O)Nc2ccccc2Oc2ccccc2)n1)c1ccccc1Cl` (configuration not stated), the inhibition is 25.9% (inactive).

For `NS(=O)(=O)c1ccc(NC(=O)COC(=O)c2c3c(nc4ccccc24)/C(=C\c2ccc4c(c2)OCO4)CCC3)cc1`, the inhibition was 74.4% (active). Regarding `Cc1nn2c(c1-c1ccccc1)N=C(c1ccco1)CC2c1ccccc1` (configuration not stated), the inhibition was 21.2% (inactive).

For the molecule `Cc1cc(N2C(=O)C(O)=C(C(=O)c3ccc(C)o3)C2c2ccc(OCc3ccccc3)cc2)no1` (configuration not stated), the inhibition was 51.4% (active). With `CCN(CC)C(=O)c1sc2nc(-c3ccccc3)ccc2c1N`, the inhibition was -11.1% (inactive). On to `Cc1nc(N2CCN(c3ccccn3)CC2)c2c(C)c(C(=O)Nc3ccc(F)c(Cl)c3)sc2n1`, for which the inhibition is 3.33% (inactive). The result for `COc1ccc(Cl)cc1C(=O)NNC(=S)NC(=O)/C=C/c1ccco1` reads -2.56% (inactive); that for `NC(CSC(c1ccccc1)(c1ccccc1)c1ccc(-c2ccccc2)cc1)C(=O)O` (configuration not stated), 54.7% (active); that for `Nc1nc2n(n1)C(c1ccco1)CC(c1ccc(Cl)c(Cl)c1)N2` (configuration not stated), 13.2% (inactive). Then `COc1ccc(NS(=O)(=O)c2ccc(NC(=S)NC(=O)/C=C/c3ccc(C)cc3)cc2)nn1`, with 58.1% (active); and `C#Cc1cc(N2CCN(C(=O)c3ccoc3)CC2)n2nc(-c3cccc(Cl)c3)cc2n1`, with 25.9% (inactive). Then `Cc1cc(C(=O)CSc2nc(N)cc(=O)[nH]2)c(C)n1CCc1ccc(Cl)cc1`, with 21.5% (inactive); and `CCOc1ccc(CCN2C(=S)N([C@@H](CC(C)C)CN3CCC[C@@H]3CN3C(=S)NC[C@@H]3Cc3ccc(O)cc3)C[C@@H]2Cc2ccc(O)cc2)cc1`, with 29.1% (inactive); and `Cc1cccc(NC(=O)c2sc3nc4c(c(-c5ccco5)c3c2N)CCC4)c1`, with 21.1% (inactive). Regarding `COc1cccc2sc(NNC(=O)c3nc4ccccc4s3)nc12`, the inhibition is 43.7% (inactive). In the case of `CCCCCCC(=O)Nc1nc(C)c(-c2csc(Nc3cc(Cl)ccc3OC)n2)s1`, the inhibition was 5.75% (inactive). `O=C(CSc1nc2ccccc2c(=O)[nH]1)Nc1nc(-c2ccc(Br)cc2)cs1`: the inhibition was 6.59% (inactive). For the molecule `O=C(COc1ccc(/C=N/NC(=O)c2ccc(O)cc2)cc1)Nc1ccc([N+](=O)[O-])cc1`, the inhibition was 15.9% (inactive). The result for `O=C(CSc1nc(Nc2ccccc2)nc(N2CCOCC2)n1)Nc1cc(Cl)ccc1O` reads 43.2% (inactive); that for `CC(C)c1ccc2c(c1)c(SC(C)(C)C)c(CC(C)(C)C(=O)O)n2Cc1ccc(Cl)cc1`, 28.1% (inactive); that for `O=C(COC(=O)c1cc(=O)[nH]c2ccccc12)Nc1nc(-c2cccc(Br)c2)cs1`, 5.44% (inactive).

For `S=c1[nH]nc(Nc2ccccc2)s1`, the inhibition was 45.2% (inactive).

For `COc1ccc(-c2nc3cnccn3c2NC2CCCCC2)cc1-c1cccc(Cl)c1`, the inhibition was 18.8% (inactive).

For the molecule `CCOc1cc(/C=C2/N=C(c3ccc(C(C)(C)C)cc3)OC2=O)cc(Cl)c1OS(C)(=O)=O`, the inhibition is 11.4% (inactive).

Take `O=C(COC(=O)c1ccc(Oc2ccccc2)cc1)Nc1nnc(-c2ccccc2)o1`: the inhibition was 72.6% (active). As for `CCc1ccc(-n2c(=S)sc3c(=O)n(-c4ccccc4OC)c(=S)[nH]c32)cc1`, the inhibition was 5.54% (inactive). With `N#CC1=C(SCc2ccc(C#N)cc2)N=C(N)C(c2nc(-c3ccccc3)cs2)C12CCCCC2` (configuration not stated), the inhibition is 24.2% (inactive). On to `CC(C)Oc1ccc(/C=C(\NC(=O)/C=C/c2ccco2)C(=O)NCCc2nc3ccccc3[nH]2)cc1`, for which the inhibition is 37.9% (inactive). On to `Nc1ccc2nc3c(=O)[nH]c(=S)[nH]c3nc2c1`, for which the inhibition is 72.4% (active). `CCOC(=O)C1=C(C)Nc2sc(C(=O)c3ccc(Br)cc3)c(N)c2C1c1ccc(C(=O)OC)cc1` (configuration not stated): the inhibition was 8.7% (inactive).

With `O=C(Nc1ccc(NC(=O)c2cccs2)cc1)c1ccc2ccccc2c1`, the inhibition is -0.66% (inactive). For the molecule `Cc1ccc(-n2c(SCC(=O)N/N=C/C=C/c3ccccc3[N+](=O)[O-])nc3ccccc3c2=O)cc1`, the inhibition is 3.65% (inactive). Regarding `S=c1[nH]nc(-c2cccs2)n1/N=C/c1cn(-c2ccccc2)nc1-c1ccc(Cl)cc1`, the inhibition is 6.28% (inactive). Regarding `Cc1ccc2nc(/C(C#N)=C\c3ccc(OC(=O)c4cccs4)cc3)[nH]c2c1`, the inhibition is 21% (inactive). Turning to `NC(=O)c1ccc(NC(=O)COC(=O)c2c3c(nc4ccccc24)/C(=C\c2ccc4c(c2)OCO4)CCC3)cc1`, the inhibition was 45.2% (inactive). As to `Cn1c2ccccc2c(=O)c2c(=O)n(Cc3ccco3)c(COc3ccccc3)nc21`, the inhibition was 10.4% (inactive).

Turning to `Cn1cncc1C#Cc1c(-c2ccsc2)sc2ccccc12`, the inhibition is 9.54% (inactive). As for `COc1ccc([N+](=O)[O-])cc1NC(=O)CC1SC(=Nc2cccc(C)c2C)N(/N=C(\C)c2ccc(C)cc2)C1=O` (configuration not stated), the inhibition was -2.98% (inactive).

For `CC(C)CC1C(=O)N(Cc2cn(Cc3ccco3)nn2)CCS(=O)(=O)N1Cc1ccc(-c2ccc(Cl)c(Cl)c2)cc1` (configuration not stated), the inhibition is 35% (inactive).

These data come from PubChem BioAssay AID624309 (Sanford-Burnham Center for Chemical Genomics, 2012).
